Source: PubChem BioAssay
An excerpt weighted towards active compounds, which were near 5.2% of everything screened.
SMARCA2 act: increases SMARCA2 function in MMTV reporter cells. MG213 cells, MMTV-luciferase reporter, dexamethasone, overnight. 370,000 tested, 1% active. AID 652017. activation, % at 9.1 µM; in the data active means activation above about 7.8%
Vif inh: blocks HIV Vif function | HEK293T cells, Vif self-association by quenched fluorescence, imaging, 24 h | AID 602346 | 340,000 tested, 0.35% active | inhibition, % at 7.49 µM; in the data active means inhibition above about 50%, passing the limit was not always enough; inconclusive means no clear call, values can overlap the other calls; inactive means below about 31%
SKN-1 block: blocks SKN-1 activity in C. elegans; C. elegans VP596 Pgst-4::GFP/RFP ratio, acrylamide-induced, 24 h; inhibition, % at 21.8 µM; 360,000 tested, 0.49% active; AID 624304;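 active means interference check ratio from 0.5 to 1.5 plus GFP to RFP signal ratio inhibition reaching or exceeding a fixed threshold, cut at about 30% in these data, passing the limit was not always enough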
esBAF inh: blocks esBAF chromatin remodeling in mouse ES cells. reporter increase, % at 12.5 µM. Bmi1-luciferase knock-in reporter, 24 h; 100% = twice the neutral-well signal. AID 602393. 350,000 tested, 2% active; in the data active means activation above about 40%; inconclusive means no clear call, values can overlap the other calls;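 further: a rise in the Bmi1 reporter signal indicates esBAF inhibition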
GRIN3A LBD mod: modulates the human NR3A ligand-binding domain; Tm shift relative to glycine control, % at 25 µM; 340,000 tested, 2.5% active; NR3A LBD differential scanning fluorimetry, Tm shift; 0% = protein alone, 100% = glycine-bound protein;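 active means melting temperature shift of at least 10% of the positive control shift, at one fixed dose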
NadD block: inhibitors of Staphylococcus aureus NadD | purified NadD enzyme, colorimetric absorbance read-out | inhibition, % at 20 µM | 360,000 tested, 0.78% active | AID 602399; in the data active means inhibition above about 26%
Large screens that a line does not name were inactive.

COc1ccc(-c2cc(C(=O)N3CCCCCC3)no2)cc1OC	esBAF inh 70.5
CC(C)CC(=O)Nc1ccc(Nc2ccccc2)cc1	SKN-1 block 35
OCC1CCCN(C(=S)Nc2ccc(OC(F)F)cc2)C1 (stereo unspecified)	none (no result: esBAF inh)
Cc1ccc(-c2nc(Nc3cccc(O)c3)c3ccccc3n2)cc1	GRIN3A LBD mod 42
O=C(c1cnccn1)N1CC[C@@H]2[C@H]1c1cc(-c3ccccc3)ccc1N[C@@H]2CO	none (no result: SMARCA2 act, Vif inh, SKN-1 block, GRIN3A LBD mod, NadD block)
O=C(COC(=O)c1cccnc1Cl)c1ccccc1	esBAF inh 44 (no result: Vif inh)
O=C(Nc1ccc2nc3n(c(=O)c2c1)CCCC3)c1ccccc1F	esBAF inh 45
N#Cc1ccc(N=c2ssnc2Cl)cc1	GRIN3A LBD mod 22.7
COc1ccc(-c2c(C)oc3cc(O)cc(O)c3c2=O)cc1OC	none (no result: Vif inh)
CN1C(=O)c2cc(NS(=O)(=O)c3ccccc3Cl)ccc2OC[C@H]2O[C@H](CC(=O)O)CC[C@@H]21	none (no result: SMARCA2 act, Vif inh, SKN-1 block, GRIN3A LBD mod, NadD block)
C[C@H]1[C@H](C)CC[C@]2(C(=O)O)CC[C@]3(C)C(=CC[C@@H]4[C@@]5(C)CC[C@H](O)C(C)(C)[C@@H]5CC[C@]43C)[C@H]12	NadD block 47.4
O=C(N/N=C\c1cccnc1)c1ccccc1O	none
CNC(=O)Cn1c(C)cc(=O)c2cccc(C)c21	none (no result: esBAF inh)
Cc1ccccc1OCC(=O)Nc1cccc(N(C)S(C)(=O)=O)c1	none
C[C@H]1CN([C@@H](C)CO)C(=O)Cc2cc(NS(C)(=O)=O)ccc2O[C@H]1CN(C)C(=O)Nc1ccc(C(F)(F)F)cc1	none (no result: SMARCA2 act, Vif inh, SKN-1 block, GRIN3A LBD mod, NadD block)
Cc1cccc(S(=O)(=O)N2CC[C@H]3[C@@H](CO)N(C)c4ccc(-c5ccccc5F)cc4[C@H]32)c1	none (no result: SMARCA2 act, Vif inh, SKN-1 block, GRIN3A LBD mod, NadD block)
O=C(NN1C(=O)/C(=C/C=C/c2ccco2)SC1=S)c1ccccc1O	NadD block 40
C/C(=N\Nc1ccc(Cl)c(C(=O)O)c1)c1ccc(Br)s1	SKN-1 block 44
COc1ccc(/C=C2/C(=O)N(c3nc4ccccc4s3)N=C2CSc2ccc(Cl)cc2)cc1	NadD block 73.4 (no result: esBAF inh)
Cc1cccc(NS(=O)(=O)c2ccc(C(=O)N3CCCCCC3)cc2)c1C	none
Cc1ccc(NC(=O)Cc2csc(-c3ccccc3)n2)cc1F	none (no result: esBAF inh)
N#CC1=C(N)NC(SCc2ccc(Br)cc2)=C(C#N)C12CCCCC2	GRIN3A LBD mod 11
COc1cccc2sc3cc(C#CC4(O)CCCCC4)ccc3c(=O)c12	none
CO[C@H]1CN(C)C(=O)c2cc(NC(=O)NC(C)C)ccc2OC[C@H](C)N(C(=O)C2CCC2)C[C@@H]1C	none (no result: SMARCA2 act, Vif inh, SKN-1 block, GRIN3A LBD mod, NadD block)
CCOc1ccc(NC(=O)Nc2cc(C(=O)O)ccc2N2CC3CC(C2)c2cccc(=O)n2C3)cc1 (stereo unspecified)	GRIN3A LBD mod 11
CCC1CCc2c(sc(NC(=O)c3cccnc3)c2C(N)=O)C1 (stereo unspecified)	esBAF inh 38
C[C@@H]1CN([C@@H](C)CO)C(=O)Cc2cc(NC(=O)CCC(F)(F)F)ccc2O[C@@H]1CN(C)Cc1ccc2c(c1)OCO2	none (no result: SMARCA2 act, Vif inh, SKN-1 block, GRIN3A LBD mod, NadD block)
COc1cc2c(cc1OC)[C@@H](NC(=O)CCc1ccccc1)[C@H](OCc1ccccc1)C2	SKN-1 block 35.4
COc1ccc(/C=C/c2ccncc2)cc1	esBAF inh 52.6
O=C(COC(=O)COc1cccc(F)c1)NCCC1=CCCCC1	none (no result: esBAF inh)
COCC(=O)Nc1ccc2c(c1)C(=O)N(C)C[C@@H](OC)[C@@H](C)CN(C(=O)c1ccccc1F)[C@@H](C)CO2	none (no result: SMARCA2 act, Vif inh, SKN-1 block, GRIN3A LBD mod, NadD block)
CCCN1[C@H](C(=O)N[C@@H](C)c2ccccc2)[C@@H](CO)[C@@H]2Cn3c(ccc(-c4ccccc4)c3=O)[C@@H]21	none (no result: SMARCA2 act, Vif inh, SKN-1 block, GRIN3A LBD mod, NadD block)
Cc1occc1C(=O)NCCc1cccc(Cl)c1	esBAF inh 52.0
CSc1ccccc1C(=O)NCCOc1cccc(C)c1	SKN-1 block 40.0
C[C@@H]1CN([C@@H](C)CO)C(=O)Cc2cc(NC(=O)NC3CCCCC3)ccc2O[C@H]1CN(C)S(=O)(=O)c1cccs1	none (no result: SMARCA2 act, Vif inh, SKN-1 block, GRIN3A LBD mod, NadD block)
CC(C)(C)NC(=O)c1ccc2c(c1)C(=O)N(C1CCCCC1)C2=O	esBAF inh 43.3
CN(C)c1ccc(N=Nc2cccc(F)c2)cc1	SKN-1 block 34
CCSc1nnc(-c2cccc(S(=O)(=O)N(CC)CC)c2)n1Cc1ccccc1	none (no result: esBAF inh)
CCOc1ccc2nc(NC(=O)C3CCCO3)sc2c1 (stereo unspecified)	none
Oc1cc(CNCc2ccccc2)c(O)cc1CNCc1ccccc1	NadD block 57.3 (no result: esBAF inh)
Cc1[nH]n(-c2ccccc2)c(=O)c1C=NCCc1ccccc1	none (no result: esBAF inh)
CC1CCN(C(=O)CSc2nc3ccccc3[nH]2)CC1	esBAF inh 51
COCC(=O)N(C)C[C@H]1Oc2cc(C#CCC(C)C)ccc2S(=O)(=O)N([C@@H](C)CO)C[C@@H]1C	none (no result: SMARCA2 act, Vif inh, SKN-1 block, GRIN3A LBD mod, NadD block)
C[C@@H]1CN([C@H](C)CO)C(=O)c2cc(Br)cnc2O[C@@H]1CN(C)C(=O)C1CCCCC1	none (no result: SMARCA2 act, Vif inh, SKN-1 block, GRIN3A LBD mod, NadD block)
Cc1sc2ncnc(N3CCC(C(=O)Nc4ccc(OC(F)F)c(Cl)c4)CC3)c2c1C	GRIN3A LBD mod 10.0
Cc1ccc(Nc2ncnc(Cl)c2N)cc1	GRIN3A LBD mod 13
COc1cccc(Nc2nc(N)nc(-c3oc4ccccc4c3C)n2)c1	esBAF inh 51, GRIN3A LBD mod 17
COc1ccc(NC(=O)N(C)C[C@@H]2Oc3ccc(NC(=O)CCN4CCOCC4)cc3CC(=O)N([C@@H](C)CO)C[C@H]2C)cc1	none (no result: SMARCA2 act, Vif inh, SKN-1 block, GRIN3A LBD mod, NadD block)
Cc1ccc(C(=O)Nc2ccc(OCc3ccccc3)cc2)cc1[N+](=O)[O-]	GRIN3A LBD mod 28
CCOc1ccc(NC(=O)c2ccc(Br)o2)c([N+](=O)[O-])c1	esBAF inh 50
COc1ccc(NC(=O)c2cc(C3CCCCN3S(=O)(=O)Cc3ccccc3)on2)cn1 (stereo unspecified)	esBAF inh 51 (no result: GRIN3A LBD mod)
Cc1cccc(Nc2ncc3c(n2)CC(C)CC3=O)c1 (stereo unspecified)	esBAF inh 51
COc1ccc(N2CCN(C(=O)c3ccc4c(c3)NC(=O)C(CSCc3ccccc3F)N4)CC2)cc1 (stereo unspecified)	NadD block 56.4 (no result: GRIN3A LBD mod)
COCC(=O)N1C[C@H](C)[C@H](OC)CN(C)C(=O)c2ccc(NC(=O)Nc3cccc(F)c3)cc2OC[C@@H]1C	none (no result: SMARCA2 act, Vif inh, SKN-1 block, GRIN3A LBD mod, NadD block)
Nc1sc(-c2ccccc2)cc1C(=O)N/N=C/c1ccc(Cl)cc1	GRIN3A LBD mod 13 (no result: esBAF inh)
COc1ccccc1S(=O)(=O)N1CC[C@@H]2[C@H](CO)Nc3ccc(-c4ccccc4)cc3[C@@H]21	none (no result: SMARCA2 act, Vif inh, SKN-1 block, GRIN3A LBD mod, NadD block)
O=C(CSc1ccc(Cl)cc1)N1CCN(c2ncc(C(F)(F)F)cc2Cl)CC1	SKN-1 block 56
Cc1ccc(C(=O)Nc2nc(-c3ccc(F)cc3)cs2)o1	SKN-1 block 36
Oc1ccccc1-c1cc(-c2ccccc2)no1	GRIN3A LBD mod 19.1
